Data reported in ChEMBL document CHEMBL3433997, “St. Jude Leishmania screening dataset” (2016).

What follows are compounds tested against Glucose transporter (Leishmania mexicana) (UniProt O61059) (assay: ST_JUDE_LEISH: Cytotoxicity at 2uM final concentration against transgenic Leishmania Mexicana promastigotes LmGT2 that are glucose transport deficient and complemented with the L. Mexicana glucose transporter 2. Activity is measured by DNA content using SYBR green in vitro).
Assay type: functional

Point of comparison: `O=C(Nc1ccc2c(c1)CCN2C1CCN(Cc2cccc(C(F)(F)F)c2)C1)c1ccco1` (stereo not given), inhibition -0.47%. Against it:
- COc1ccccc1NC(=O)OC(COc1ccc(N)cc1)CN1CC=C(c2ccccc2)CC1 (stereo not given) — higher, 0.98%
- COc1ccc(-c2nc(NC(=O)CS(=O)(=O)c3ccc(F)cc3)sc2C)cc1 — higher, 2.47%
- O=C(NC1CCN(Cc2ccccc2)CC1)c1ccc(-c2nc3cc4ccccc4cc3[nH]2)s1 — higher, 4.03%
- COc1c(C2CCN(CCCCNC(=O)c3ccc(-c4ccc(C(F)(F)F)cc4)c(C(=O)OC(C)C)c3)CC2)ccc2c1CCCC2 — higher, 0.91%
- CCCCCCNC(=N)c1ccc2[nH]c(-c3ccc(O)cc3)nc2c1 — higher, 3.78%
- CC(C)CC1(C(=O)OC(C)(C)C)CC(C(=O)OC(C)(C)C)C(c2cccs2)N1C(=O)c1ccc(C(C)(C)C)cc1 (stereo not given) — higher, 2.67%
- COC(=O)c1ccc(-c2ccc(-c3cccnc3)cc2C)cc1 — higher, 74.1%
- O=C(NCCCCNCC(Cc1cccc(O)c1)c1ccccc1)c1ccc(NC(=O)c2ccc(Cl)cc2)cc1 (stereo not given) — lower, -1.18%
- CC(C)Cc1cnc2nc(N)nc(N)c2c1 — higher, 1.4%
- CCN(CC)Cc1cc(NC(=O)c2ccccc2O)ccc1Oc1ccc(Cl)cc1 — higher, 1.46%
- COc1cc(OC)nc(-c2cccc(NC(=O)c3ccc4c(=O)n(CCN5CCCCC5)cnc4c3)c2)n1 — higher, 7.35%
- CNC(=O)c1cc(S(=O)(=O)N2CCN(c3ccccn3)CC2)c(C)s1 — higher, 1.44%
- Fc1ccc2[nH]c(-c3ccccc3)nc2c1CN1CCC(N2CCCC2)CC1 — higher, 2.29%
- CCCCCCCCOc1ccc(N2C(N)=NC(N)=NC2(C)C)cc1 — higher, -0.03%
- CS(=O)(=O)c1ccc(CNCc2cccc(-c3cccc(-c4nc5cc(F)ccc5[nH]4)c3)c2)cc1 — lower, -2.93%
- Cc1[nH]c(C)c(-c2ccc(-c3cccc(Cl)c3)nc2)c(=O)c1Br — higher, 0.63%
- Cc1cccc2nc(-c3cccc(-c4cccc(CNCCN5CCNCC5)c4)c3)[nH]c12 — higher, 0.48%
- Nc1nc(N)c2c(Oc3cccnc3)cccc2n1 — lower, -0.57%
- COc1ccc2nccc([C@@H](O)CN3CCC(NCCOc4cc(C(F)(F)F)ccc4F)CC3)c2c1 — higher, 14.4%
- CCN(CC)CCN(Cc1ccc(-c2ccc(C(F)(F)F)cc2)cc1)C(=O)Cn1c(CCc2ccc(F)c(F)c2F)nc(=O)c2ccc(F)cc21 — higher, -0.03%
- COc1ccc2nc3cc(Cl)ccc3c(N)c2c1 — higher, 3.3%
- CCCCCc1cnc2nc(N)nc(N)c2c1C — higher, 12.4%
- CN(C)CCCn1cncc1-c1ccc2ncnc(Nc3ccc4c(cnn4Cc4ccccc4)c3)c2c1 — higher, 1.35%
- CCCCCCC(N)c1ccc(OCCCOc2ccc(C(N)CCCCCC)cc2)cc1 (stereo not given) — higher, 109%
